{"source": "PubChem BioAssay (NCATS)", "note": "Inconclusive results are not listed. Values without a mark were called inactive. Activity calls are given as the source filed them. Calls come from the whole dose curve. Potency is the fitted concentration of half-maximal effect."}
{"molecular_target": "Cytochrome P450 1A2 (Homo sapiens) (UniProt P05177)", "sequence (P05177 whole entry, looked up)": "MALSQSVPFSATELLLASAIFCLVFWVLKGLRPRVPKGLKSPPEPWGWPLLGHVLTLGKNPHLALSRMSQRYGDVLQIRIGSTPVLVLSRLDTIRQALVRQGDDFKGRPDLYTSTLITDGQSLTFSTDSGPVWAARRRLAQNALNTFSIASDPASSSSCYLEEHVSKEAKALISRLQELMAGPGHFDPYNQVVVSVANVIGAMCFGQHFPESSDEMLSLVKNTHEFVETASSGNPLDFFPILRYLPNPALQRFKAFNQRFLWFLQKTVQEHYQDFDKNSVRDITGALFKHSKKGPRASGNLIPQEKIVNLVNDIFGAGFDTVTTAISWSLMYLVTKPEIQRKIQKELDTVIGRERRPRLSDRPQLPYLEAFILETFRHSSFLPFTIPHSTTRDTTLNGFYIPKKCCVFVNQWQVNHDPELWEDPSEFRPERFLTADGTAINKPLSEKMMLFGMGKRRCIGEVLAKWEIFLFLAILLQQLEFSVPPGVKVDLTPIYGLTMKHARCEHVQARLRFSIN", "experiment": "p450-cyp1a2 (AID 410);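 for activity change, negative = inhibition: -100% = full effect of reference inhibitor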", "settings": "recombinant CYP1A2, luciferin-ME demethylation, luminescence; series mostly up to 57 µM; activity change, negative = inhibition: at the top concentration", "summary_of_the_method": "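Luminescent readout of luciferin formed from Luciferin-ME by human CYP1A2; data normalized against complete inhibition by 57 uM furafylline. Enzyme 20nM, substrate 100uM at Km, 100mM KPO4 buffer, 60 min reaction at room temperature.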", "units": {"activity change, negative = inhibition": "%"}}
{"smiles": "CC(C)C[C@@H](CC(=O)N[C@@H](CCCN)CC(=O)N[C@@H]1CCCC[C@H]1C(=O)N[C@H](CC(=O)N[C@@H](CCC(=O)O)CC(=O)O)Cc1c[nH]c2ccccc12)NC(=O)[C@@H]1CCCC[C@H]1N", "activity change, negative = inhibition": -17.9}
{"smiles": "CC(C)C[C@@H](CC(=O)N[C@@H](CCC(=O)O)CC(=O)O)NC(=O)[C@@H]1CCCC[C@H]1NC(=O)C[C@H](CCCN)NC(=O)C[C@H](CO)NC(=O)[C@@H]1CCCC[C@H]1N", "activity change, negative = inhibition": -33.6}
{"smiles": "CC(C)[C@@H](CC(=O)N[C@@H]1CCNC[C@H]1C(=O)N[C@H](CC(=O)N[C@@H](CCC(=O)O)CC(=O)O)Cc1c[nH]c2ccccc12)NC(=O)C[C@H](Cc1c[nH]c2ccccc12)NC(=O)[C@@H]1CNCC[C@H]1N", "activity change, negative = inhibition": -18.7}
{"smiles": "CC(C)C[C@@H](CC(=O)N[C@@H](CCC(=O)O)CC(=O)O)NC(=O)[C@@H]1CNCC[C@H]1NC(=O)C[C@@H](NC(=O)C[C@H](Cc1c[nH]c2ccccc12)NC(=O)[C@@H]1CNCC[C@H]1N)C(C)C", "activity change, negative = inhibition": -15}
{"smiles": "CC(C)C[C@@H](CC(=O)N[C@H](CC(=O)N[C@@H]1CCCC[C@H]1C(=O)N[C@H](CC(=O)N[C@@H](CCC(=O)O)CC(=O)O)CC(C)C)C(C)C)NC(=O)[C@@H]1CNCC[C@H]1N", "activity change, negative = inhibition": -10.5}
{"smiles": "NCCC[C@@H](CC(=O)N[C@@H]1CCNC[C@H]1C(=O)N[C@H](CC(=O)N[C@@H](CCC(=O)O)CC(=O)O)Cc1ccccc1)NC(=O)C[C@H](Cc1ccccc1)NC(=O)[C@@H]1CNCC[C@H]1N", "Potency": "31.6 µM (active)"}
{"smiles": "CC(C)C[C@@H](CC(=O)N[C@@H](CCC(=O)O)CC(=O)O)NC(=O)[C@@H]1CCCC[C@H]1NC(=O)C[C@@H](NC(=O)C[C@H](CO)NC(=O)[C@@H]1CNCC[C@H]1N)C(C)C", "activity change, negative = inhibition": -9}
